Compounds without any hit were thinned out: in the full panel of roughly 83,000, 20% have a hit.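 Activity criterion: percent growth below 10, measured after cells in 96-well plates were exposed to a single compound concentration for 48 hours.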 A number with no mark means an inactive call. Calls of active or inactive are those of the source.

Consider seven compounds from PubChem BioAssay (NCI).

What all share (test): NCI-60 one-dose screen, 48 h (100 = growth as untreated, 0 = no growth, -100 = all killed)
Conditions in all cases: 10 µM unless noted

For test [1], the system named is NCI-H226 lung.
In test [2] the test system is NCI-H322M lung.
Test [3] has as its system HOP-62 NSCLC.
Test [4] relates to NCI-H460 lung.
Test [5] relates to HOP-92 NSCLC.
For test [6], the system named is NCI-H522 lung.
The test system of test [7] is A549/ATCC NSCLC.
The test system of test [8] is 786-0 renal.
Test [9] deals with COLO 205 colon.
Test [10] has as its system DU-145 prostate.
The subject of test [11] is K-562 leukemia.
The subject of test [12] is MALME-3M melanoma.
The test system of test [13] is MDA-MB-231 breast.
In test [14] the test system is RXF 393 renal.
For test [15], the system named is SF-268 CNS.
Test [16] relates to SF-295 CNS.
The subject of test [17] is SF-539 CNS.
For test [18], the system named is UACC-257 melanoma.
Test [19] relates to M14 melanoma.

`N#C/C(=N\Nc1ccccc1)C(=O)Nc1cc(-c2ccccc2)nn1-c1ccccc1`: the growth was 25.6% in test [1]; 8.62% (active) in test [2]; 52.8% in [3]; 6.6% (active) in test [4]; -18.6% (active) in [5]; 15.4% in test [6]. The growth in test [7] was 30.4%; in [8], 50.5%; in test [9], 48.4%; in test [10], 51.5%; in [11], 25.9%; in test [12], 4.67% (active). Besides, the growth in test [13] was 26.1%; in test [14] it was 36.9%; in test [15] it was 22.9%; in test [16], 11.4%; in test [17], 40.4%; in test [18], 12.3%. In addition, in test [19], the growth was 33.7%.
`O=C1c2ccccc2C(=O)c2cc(Cn3c[n+](Cc4ccc5ccccc5c4)c4ccccc43)ccc21`: the growth in test [1] was 63.9%; in test [2] it was 75.4%; in test [3] it was 76.2%; in test [4], 63.4%; in test [5], 15.6%; in [6] it was 34.1%. For the same compound, the growth in [7] was 91%; in [8] it was 61.2%; in test [9] it was 24.4%; in test [10], 83.1%; in [11], 17.6%; in test [12], 48%. Further, the growth in test [13] is 26.2%; in test [14], 62.6%; in [15], 49.3%; in [16], 82.2%; in test [17], 70.6%; in [18] it was 42.9%. The growth in test [19] is 38.7%.
As to `Nc1n[nH]c2cccc(C#Cc3cccc(C(=O)Nc4ccc(Cl)c(C(F)(F)F)c4)c3)c12`, the growth was 36% in [1]; 77% in [2]; 67.5% in test [3]; 64.3% in [4]; 20.1% in test [5]; 30.9% in test [6]. In addition, the growth in [7] is 71.3%; in test [8], 76.6%; in [9], 29.3%; in [10] it was 83.6%; in [11], 6.22% (active); in [12], 14.9%. For the same compound, the growth in [13] was 40.4%; in test [14] it was 66.9%; in test [15], 61.7%; in test [16], 66.6%; in test [17] it was 33.5%; in test [18] it was 48.2%. The growth in [19] was 23%.
Regarding `COC(=O)c1nc(-c2ccccc2)oc1S(=O)(=O)N1CCN(c2ccc(OC)cc2)CC1`, the growth was 91.5% in test [1]; 91.1% in [2]; 94.5% in [3]; 98.5% in [4]; 60% in test [5]; 48.3% in test [6]. The growth in [7] was 95.9%; in test [8], 60.9%; in [9], 61.7%; in test [10], 86.5%; in test [11], 20.4%; in test [12], 77.4%. The growth was 75.7% in test [13]; 84.9% in test [14]; 93.8% in test [15]; 103% in test [16]; 94.1% in test [17]; 83.4% in test [18]. Also, the growth in test [19] is 54.2%.
`CN(CCNc1ccc(C(=N)N)cc1)c1ccc(C(=N)N)cc1`: the growth in [1] is 52.7%; in test [2], 71%; in test [3] it was 112%; in test [4], 47.9%; in test [5], 62.7%; in [6] it was 87.6%. Moreover, the growth in test [7] was 41.9%; in [8], 102%; in test [9], 135%; in test [10], 66.6%; in [11], 74.4%; in test [12] it was 84.7%. The growth was 91.8% in [13]; 109% in [14]; 99.4% in test [15]; 54.3% in test [16]; 101% in test [17]; 55.1% in [18]. Moreover, in [19], the growth was 96.1%.
Regarding `COCCn1cc(-c2nc(-c3cc4cccnc4n3C)cs2)c2cc(OC)ccc21`, the growth in [1] is 46.6%; in test [2], 26%; in [3], 47.2%; in [4], 19.2%; in test [5] it was 31.4%; in [6] it was 41.9%. For the same compound, the growth was 40.6% in test [7]; 66.8% in [8]; 50.4% in test [9]; 76.7% in [10]; 9.5% (active) in [11]; 108% in test [12]. For the same compound, the growth in test [13] was 27.5%; in [14], 78.3%; in [15], 71.3%; in [16], 66.1%; in test [17] it was 66.9%; in test [18], 74.3%. The growth in [19] is 63.7%.
For `CCCC[N+]1(C)CCN=C1Cc1ccccc1` (configuration not stated), the growth is 97.6% in [1]; 99.9% in [2]; 110% in test [4]; 90.9% in test [5]; 88.5% in [6]; 87.8% in test [7]. For the same compound, the growth was 101% in [8]; 111% in [9]; 106% in [10]; 84.6% in [11]; 98.2% in test [12]; 109% in test [13]. Further, the growth in test [14] was 100%; in [15] it was 97.7%; in [16] it was 97.4%; in test [17] it was 96.2%; in [18] it was 93.7%; in test [19], 106%.
